AC50 and outcome data for three compounds are collected here from PubChem BioAssay AID2284158 (EPA ToxCast).

As usually defined, the AC50 is the midpoint of the concentration-response curve, whichever way the signal moves.

Activity calls are given as the source filed them. How the source made its calls: active means hit-call score of the fitted dose curve at least 0.9, where 1 is the maximum; inconclusive means response in the unintended direction; inactive means score below 0.9.

In the assay the target is D(1A) dopamine receptor (Homo sapiens) (UniProt P21728). As to the kind of experiment: ERF_FR_GPCR_hDRD1: Eurofins (ERF) G Protein-Coupled Receptor (GPCR) Radioligand Binding LeadHunter Assay for human Dopamine Receptor D1 Antagonism, conducted at France lab site. How it is done: ERF_FR_GPCR_hDRD1 is a biochemical, single-readout assay that uses extracted gene-proteins in a cell-free assay. Measurements were taken 1 hour after chemical dosing in a 96-well plate. See D1 Human Dopamine GPCR Binding (Antagonist Radioligand) Assay, Cerep.ERF_FR_GPCR_hDRD1 is an assay component calculated from the ERF_FR_GPCR_hDRD1 assay. It is designed to measure radioligand binding using a type of binding reporter as detected by scintillation counting with radiometry technology.Data from the assay component ERF_FR_GPCR_hDRD1 was analyzed at the assay endpoint, ERF_FR_GPCR_hDRD1, in the positive analysis fitting direction relative to DMSO as the negative control and baseline of activity. Using a type of binding reporter, loss-of-signal activity can be used to understand changes in binding as they relate to gene DRD1. To generalize the intended target to other relatable targets, this assay endpoint is annotated to the gpcr intended target family, where the subfamily is dopamine.
Sequence of D(1A) dopamine receptor (Homo sapiens) (P21728 whole entry, looked up): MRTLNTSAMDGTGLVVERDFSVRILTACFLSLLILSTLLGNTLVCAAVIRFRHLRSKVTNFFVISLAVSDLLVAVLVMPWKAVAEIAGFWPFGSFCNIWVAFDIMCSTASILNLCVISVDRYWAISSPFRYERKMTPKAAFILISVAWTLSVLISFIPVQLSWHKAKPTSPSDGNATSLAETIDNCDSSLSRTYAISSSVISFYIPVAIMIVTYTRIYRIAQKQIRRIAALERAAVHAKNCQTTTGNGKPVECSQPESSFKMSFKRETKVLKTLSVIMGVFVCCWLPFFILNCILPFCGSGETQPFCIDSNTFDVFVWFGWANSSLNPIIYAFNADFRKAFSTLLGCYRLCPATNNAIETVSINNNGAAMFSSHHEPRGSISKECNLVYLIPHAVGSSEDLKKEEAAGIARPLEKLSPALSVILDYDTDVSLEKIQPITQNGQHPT
Human cells are incubated for 60 minutes at room temprature with [3H]SCH 23390 ligand (0.3 nM) and SCH 23390 as control inhibitor.Test Sample Requirements: Minimum for 1) Screen: 60 ul of 10 mM stock -OR- 1 mg (pre-weighed) for 10 uM final testing. 2) Dose Response: 90 ul of 10 mM stock -OR- 1 mg (pre-weighed) for a top concentration at 10 uM.
In the case of `COc1cc(/C=C/C(=O)CC(=O)/C=C/c2ccc(O)c(OC)c2)ccc1O`, the AC50 was 2.04 µM (active). As for `COc1cc(CCC(=O)CC(=O)CCc2ccc(O)c(OC)c2)ccc1O`, the compound was called inactive. For the compound `O=C(/C=C/c1ccc(O)cc1)CC(=O)/C=C/c1ccc(O)cc1`, the AC50 is 1.07 µM (active).
